# Reference: the supplement of paper PMC11732987, “Enantioselective OTUD7B fragment discovery through chemoproteomics screening and high-throughput optimisation” (Communications Chemistry, 2025)
# Values without a mark were called inactive.
# Experiments:
# Assay in all cases: log2 ratio of Biotin-Ahx-Ub-VS probe labelling (fragment/DMSO); higher = less target engagement (more negative = stronger competition), active = hit call of the paper (q ≤ 0.05, log2 ratio ≤ -1)
# Conditions in all cases: compound concentration: 200 uM; treatment time: 3 h
# USP34 = USP34 (UniProt Q70CQ2)
# How it was run: (§1)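 Labelled DUBs from HEK293T lysate were NeutrAvidin-enriched, digested with LysC and trypsin, and run by diaPASEF LC-MS/MS. Before that, each 495 µg sample in Tris/CHAPS/IGEPAL buffer with protease inhibitors was treated in triplicate with fragment at 200 µM or vehicle for 3 h, then with Biotin-Ahx-Ub-VS at 0.5 µM final for 1 h. Values are average log2 ratios of fragment over vehicle by unpaired t-test, based on global-median-normalised Spectronaut label-free quantities from proteins with ≥2 unique peptides.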
# USP36 = target: T1, USP36 (UniProt Q9P275)
# T1 sequence (whole entry): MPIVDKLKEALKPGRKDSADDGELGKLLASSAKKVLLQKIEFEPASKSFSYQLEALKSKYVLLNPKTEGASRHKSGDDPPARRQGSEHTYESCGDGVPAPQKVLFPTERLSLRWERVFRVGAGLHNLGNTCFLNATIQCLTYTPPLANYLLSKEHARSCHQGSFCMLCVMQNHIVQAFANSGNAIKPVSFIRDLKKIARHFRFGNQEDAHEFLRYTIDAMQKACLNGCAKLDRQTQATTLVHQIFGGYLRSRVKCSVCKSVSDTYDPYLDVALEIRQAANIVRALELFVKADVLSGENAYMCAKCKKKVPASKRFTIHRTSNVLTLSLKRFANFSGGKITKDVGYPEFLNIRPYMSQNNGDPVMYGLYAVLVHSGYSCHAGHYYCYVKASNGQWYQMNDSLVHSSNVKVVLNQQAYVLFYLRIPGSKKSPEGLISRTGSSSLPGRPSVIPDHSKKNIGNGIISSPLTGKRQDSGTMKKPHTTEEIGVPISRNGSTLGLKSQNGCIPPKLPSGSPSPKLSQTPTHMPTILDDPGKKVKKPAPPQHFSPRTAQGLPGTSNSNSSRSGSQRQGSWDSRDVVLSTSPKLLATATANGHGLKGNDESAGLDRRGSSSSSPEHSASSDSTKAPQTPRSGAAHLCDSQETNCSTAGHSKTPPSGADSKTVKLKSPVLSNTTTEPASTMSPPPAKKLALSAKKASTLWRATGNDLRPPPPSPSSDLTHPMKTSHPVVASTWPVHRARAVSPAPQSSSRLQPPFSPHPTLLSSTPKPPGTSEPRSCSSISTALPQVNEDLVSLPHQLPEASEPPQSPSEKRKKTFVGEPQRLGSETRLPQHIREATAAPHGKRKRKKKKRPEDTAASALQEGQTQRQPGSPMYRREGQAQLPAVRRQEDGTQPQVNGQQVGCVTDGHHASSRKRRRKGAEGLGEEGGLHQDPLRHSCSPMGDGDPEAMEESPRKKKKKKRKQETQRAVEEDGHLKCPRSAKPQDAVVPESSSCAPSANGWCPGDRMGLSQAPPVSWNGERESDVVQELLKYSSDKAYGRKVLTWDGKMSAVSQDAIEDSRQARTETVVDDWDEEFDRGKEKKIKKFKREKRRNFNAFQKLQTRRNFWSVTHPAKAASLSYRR
# How it was run: as §1
# USP38 = target: T2, USP38 (UniProt Q8NB14)
# T2 sequence (whole entry): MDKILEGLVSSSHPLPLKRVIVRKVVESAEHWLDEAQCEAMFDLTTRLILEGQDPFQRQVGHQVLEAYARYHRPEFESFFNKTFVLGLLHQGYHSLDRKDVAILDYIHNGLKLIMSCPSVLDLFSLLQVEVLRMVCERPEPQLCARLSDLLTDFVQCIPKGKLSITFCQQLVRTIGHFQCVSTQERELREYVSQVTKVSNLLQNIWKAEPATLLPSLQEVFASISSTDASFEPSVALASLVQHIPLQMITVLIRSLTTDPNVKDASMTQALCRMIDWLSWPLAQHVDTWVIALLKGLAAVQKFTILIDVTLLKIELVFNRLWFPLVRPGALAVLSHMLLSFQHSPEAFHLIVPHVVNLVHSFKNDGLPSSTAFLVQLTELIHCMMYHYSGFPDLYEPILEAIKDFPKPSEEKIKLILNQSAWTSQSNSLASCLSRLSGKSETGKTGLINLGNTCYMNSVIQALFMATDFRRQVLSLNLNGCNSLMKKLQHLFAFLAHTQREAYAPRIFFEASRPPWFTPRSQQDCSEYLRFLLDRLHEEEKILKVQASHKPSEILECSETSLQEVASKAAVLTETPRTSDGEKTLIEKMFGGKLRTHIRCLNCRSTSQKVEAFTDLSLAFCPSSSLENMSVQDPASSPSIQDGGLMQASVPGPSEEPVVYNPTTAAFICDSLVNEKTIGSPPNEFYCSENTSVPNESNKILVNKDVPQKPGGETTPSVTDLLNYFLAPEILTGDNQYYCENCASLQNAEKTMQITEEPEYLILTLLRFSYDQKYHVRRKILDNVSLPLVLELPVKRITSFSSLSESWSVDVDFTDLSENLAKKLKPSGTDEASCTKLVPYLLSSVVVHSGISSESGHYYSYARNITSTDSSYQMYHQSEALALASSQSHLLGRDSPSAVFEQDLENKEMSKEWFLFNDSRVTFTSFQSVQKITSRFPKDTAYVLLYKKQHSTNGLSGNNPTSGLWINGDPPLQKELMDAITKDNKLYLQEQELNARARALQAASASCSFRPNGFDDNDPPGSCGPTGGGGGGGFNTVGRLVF
# How it was run: as §1
# USP39 = target: T3, USP39 (UniProt Q53GS9)
# T3 sequence (whole entry): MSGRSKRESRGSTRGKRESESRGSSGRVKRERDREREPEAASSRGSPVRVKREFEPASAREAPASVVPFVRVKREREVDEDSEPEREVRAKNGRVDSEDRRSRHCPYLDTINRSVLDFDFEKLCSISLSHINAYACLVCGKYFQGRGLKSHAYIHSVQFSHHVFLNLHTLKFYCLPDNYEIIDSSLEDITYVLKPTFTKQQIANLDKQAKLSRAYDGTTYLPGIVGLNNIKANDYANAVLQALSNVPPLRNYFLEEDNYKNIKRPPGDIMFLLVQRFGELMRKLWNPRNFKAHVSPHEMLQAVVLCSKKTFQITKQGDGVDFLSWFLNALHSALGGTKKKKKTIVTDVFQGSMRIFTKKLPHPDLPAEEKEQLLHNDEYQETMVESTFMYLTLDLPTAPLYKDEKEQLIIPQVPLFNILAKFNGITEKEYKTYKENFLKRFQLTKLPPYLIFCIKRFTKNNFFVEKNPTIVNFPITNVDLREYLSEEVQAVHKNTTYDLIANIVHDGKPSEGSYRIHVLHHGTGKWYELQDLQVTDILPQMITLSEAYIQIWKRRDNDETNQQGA
# How it was run: as §1
# USP4 = target: T4, USP4 (UniProt Q13107)
# T4 sequence (whole entry): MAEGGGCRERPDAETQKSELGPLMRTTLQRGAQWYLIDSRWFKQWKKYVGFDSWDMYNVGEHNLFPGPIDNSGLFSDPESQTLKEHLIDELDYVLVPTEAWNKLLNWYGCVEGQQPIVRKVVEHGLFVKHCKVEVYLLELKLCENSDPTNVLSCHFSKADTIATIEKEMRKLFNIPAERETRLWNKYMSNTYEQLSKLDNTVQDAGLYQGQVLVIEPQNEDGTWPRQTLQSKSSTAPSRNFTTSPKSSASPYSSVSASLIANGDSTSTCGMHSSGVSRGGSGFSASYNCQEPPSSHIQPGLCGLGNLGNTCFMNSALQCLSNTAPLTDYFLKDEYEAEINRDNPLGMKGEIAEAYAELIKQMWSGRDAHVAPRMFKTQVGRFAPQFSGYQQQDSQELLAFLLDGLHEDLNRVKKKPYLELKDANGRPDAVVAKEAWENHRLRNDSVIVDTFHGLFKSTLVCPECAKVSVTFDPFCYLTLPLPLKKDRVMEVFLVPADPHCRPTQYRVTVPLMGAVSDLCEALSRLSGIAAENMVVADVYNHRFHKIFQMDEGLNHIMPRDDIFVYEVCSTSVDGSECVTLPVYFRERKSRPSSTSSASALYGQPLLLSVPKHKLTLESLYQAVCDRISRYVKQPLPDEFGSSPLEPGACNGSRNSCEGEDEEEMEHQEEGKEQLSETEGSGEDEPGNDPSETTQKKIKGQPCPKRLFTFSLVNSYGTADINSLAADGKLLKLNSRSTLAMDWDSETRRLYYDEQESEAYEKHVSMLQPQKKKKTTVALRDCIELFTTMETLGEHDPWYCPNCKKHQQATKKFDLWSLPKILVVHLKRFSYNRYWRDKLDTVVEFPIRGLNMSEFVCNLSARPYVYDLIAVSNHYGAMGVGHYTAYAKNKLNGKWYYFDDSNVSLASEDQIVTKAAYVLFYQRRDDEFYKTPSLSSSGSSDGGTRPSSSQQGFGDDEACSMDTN
# How it was run: as §1
# USP34, sequence (Q70CQ2 whole entry, the tested form may be a part): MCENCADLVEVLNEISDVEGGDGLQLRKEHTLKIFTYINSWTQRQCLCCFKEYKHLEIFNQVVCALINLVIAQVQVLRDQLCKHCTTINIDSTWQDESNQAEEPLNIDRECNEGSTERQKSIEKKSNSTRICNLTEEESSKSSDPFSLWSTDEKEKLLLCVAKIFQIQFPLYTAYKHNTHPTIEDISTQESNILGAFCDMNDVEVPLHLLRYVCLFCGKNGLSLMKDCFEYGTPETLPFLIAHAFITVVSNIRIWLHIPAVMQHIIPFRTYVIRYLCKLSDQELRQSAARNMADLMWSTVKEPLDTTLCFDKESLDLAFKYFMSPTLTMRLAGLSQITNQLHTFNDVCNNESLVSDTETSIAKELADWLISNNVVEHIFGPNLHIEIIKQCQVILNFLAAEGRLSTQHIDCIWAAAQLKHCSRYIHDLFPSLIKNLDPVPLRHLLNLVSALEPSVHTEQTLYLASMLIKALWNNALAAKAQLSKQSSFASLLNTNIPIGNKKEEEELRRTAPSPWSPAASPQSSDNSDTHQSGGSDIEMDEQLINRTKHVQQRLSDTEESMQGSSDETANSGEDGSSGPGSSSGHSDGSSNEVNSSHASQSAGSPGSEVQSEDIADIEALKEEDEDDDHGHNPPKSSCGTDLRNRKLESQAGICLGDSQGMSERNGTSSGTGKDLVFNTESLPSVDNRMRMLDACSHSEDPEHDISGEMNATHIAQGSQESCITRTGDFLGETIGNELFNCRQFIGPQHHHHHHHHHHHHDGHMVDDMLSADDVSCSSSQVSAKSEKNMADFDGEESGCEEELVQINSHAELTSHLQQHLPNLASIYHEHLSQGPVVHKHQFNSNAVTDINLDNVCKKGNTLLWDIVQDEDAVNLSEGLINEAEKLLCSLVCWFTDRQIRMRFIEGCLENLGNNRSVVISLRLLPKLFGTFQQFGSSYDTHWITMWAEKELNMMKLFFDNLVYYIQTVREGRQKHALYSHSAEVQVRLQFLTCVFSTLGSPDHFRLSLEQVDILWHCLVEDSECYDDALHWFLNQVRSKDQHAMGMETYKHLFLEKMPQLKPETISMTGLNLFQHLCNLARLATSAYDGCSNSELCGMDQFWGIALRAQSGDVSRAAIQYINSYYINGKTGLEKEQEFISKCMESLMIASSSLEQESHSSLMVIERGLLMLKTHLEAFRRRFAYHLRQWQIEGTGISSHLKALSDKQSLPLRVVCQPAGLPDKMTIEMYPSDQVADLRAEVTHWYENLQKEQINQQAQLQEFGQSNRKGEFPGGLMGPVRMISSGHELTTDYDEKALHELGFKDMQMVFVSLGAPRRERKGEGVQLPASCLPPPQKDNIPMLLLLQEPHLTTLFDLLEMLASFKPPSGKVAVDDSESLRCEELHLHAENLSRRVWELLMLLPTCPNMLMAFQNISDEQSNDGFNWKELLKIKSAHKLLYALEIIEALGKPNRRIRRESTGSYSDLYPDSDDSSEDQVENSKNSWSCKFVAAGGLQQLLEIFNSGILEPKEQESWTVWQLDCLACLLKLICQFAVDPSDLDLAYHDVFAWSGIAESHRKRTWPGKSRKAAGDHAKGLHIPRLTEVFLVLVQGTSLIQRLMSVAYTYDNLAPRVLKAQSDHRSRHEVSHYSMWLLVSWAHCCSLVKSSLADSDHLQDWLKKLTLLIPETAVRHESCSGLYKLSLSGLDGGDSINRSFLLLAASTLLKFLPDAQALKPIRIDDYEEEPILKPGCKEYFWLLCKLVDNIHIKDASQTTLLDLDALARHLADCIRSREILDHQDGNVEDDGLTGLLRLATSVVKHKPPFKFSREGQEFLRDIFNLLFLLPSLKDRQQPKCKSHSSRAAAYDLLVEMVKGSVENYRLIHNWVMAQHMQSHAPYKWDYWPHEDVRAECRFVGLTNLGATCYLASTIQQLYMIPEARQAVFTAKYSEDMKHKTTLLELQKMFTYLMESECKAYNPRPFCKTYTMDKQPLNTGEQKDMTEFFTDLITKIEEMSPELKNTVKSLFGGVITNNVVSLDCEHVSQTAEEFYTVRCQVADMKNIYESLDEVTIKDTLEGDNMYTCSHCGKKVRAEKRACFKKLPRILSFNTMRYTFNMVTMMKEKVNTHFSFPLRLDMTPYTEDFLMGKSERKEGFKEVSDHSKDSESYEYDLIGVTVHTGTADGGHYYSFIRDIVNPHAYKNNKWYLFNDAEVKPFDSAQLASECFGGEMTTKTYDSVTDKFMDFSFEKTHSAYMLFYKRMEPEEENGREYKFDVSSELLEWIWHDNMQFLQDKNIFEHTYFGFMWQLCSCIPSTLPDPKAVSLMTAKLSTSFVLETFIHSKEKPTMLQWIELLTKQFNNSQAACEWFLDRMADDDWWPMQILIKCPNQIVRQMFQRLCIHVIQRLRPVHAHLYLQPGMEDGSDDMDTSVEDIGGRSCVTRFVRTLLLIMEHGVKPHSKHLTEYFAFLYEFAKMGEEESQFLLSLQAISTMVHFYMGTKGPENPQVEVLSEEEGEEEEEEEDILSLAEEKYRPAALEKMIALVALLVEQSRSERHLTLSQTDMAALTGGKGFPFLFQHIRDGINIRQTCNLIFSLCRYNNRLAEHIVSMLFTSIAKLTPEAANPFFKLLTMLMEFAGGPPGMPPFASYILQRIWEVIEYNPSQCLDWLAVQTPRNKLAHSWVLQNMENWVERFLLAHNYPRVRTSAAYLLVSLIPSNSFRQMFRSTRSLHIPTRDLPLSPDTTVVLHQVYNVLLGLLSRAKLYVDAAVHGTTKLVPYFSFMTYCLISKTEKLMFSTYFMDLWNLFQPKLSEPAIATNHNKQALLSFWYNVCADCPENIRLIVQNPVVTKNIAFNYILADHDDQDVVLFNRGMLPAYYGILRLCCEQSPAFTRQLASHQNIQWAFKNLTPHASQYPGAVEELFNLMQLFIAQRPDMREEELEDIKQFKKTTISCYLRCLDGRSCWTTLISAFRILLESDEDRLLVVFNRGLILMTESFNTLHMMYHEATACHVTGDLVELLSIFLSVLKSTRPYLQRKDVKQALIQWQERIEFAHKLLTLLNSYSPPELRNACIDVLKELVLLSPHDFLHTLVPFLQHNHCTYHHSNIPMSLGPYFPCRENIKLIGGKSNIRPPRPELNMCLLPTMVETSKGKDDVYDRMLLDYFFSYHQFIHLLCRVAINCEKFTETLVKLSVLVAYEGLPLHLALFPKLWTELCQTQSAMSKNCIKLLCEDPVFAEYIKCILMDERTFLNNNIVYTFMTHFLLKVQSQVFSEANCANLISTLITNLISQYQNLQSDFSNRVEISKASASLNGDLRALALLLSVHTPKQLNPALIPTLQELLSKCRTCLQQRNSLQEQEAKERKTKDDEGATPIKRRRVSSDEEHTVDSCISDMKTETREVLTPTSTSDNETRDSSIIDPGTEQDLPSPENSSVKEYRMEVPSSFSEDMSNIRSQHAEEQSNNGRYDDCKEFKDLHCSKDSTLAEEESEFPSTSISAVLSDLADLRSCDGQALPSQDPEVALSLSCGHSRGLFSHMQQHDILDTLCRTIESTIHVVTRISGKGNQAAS
structure (smiles),measurement,setting,value
O=C(CCl)N1CCc2[nH]c3ccccc3c2C1,log2 ratio of Biotin-Ahx-Ub-VS probe labelling,USP34,-0.571
same,log2 ratio of Biotin-Ahx-Ub-VS probe labelling,USP36,0.0133
same,log2 ratio of Biotin-Ahx-Ub-VS probe labelling,USP38,-0.674
same,log2 ratio of Biotin-Ahx-Ub-VS probe labelling,USP39,5.6e-06
same,log2 ratio of Biotin-Ahx-Ub-VS probe labelling,USP4,-1.51 (active)
